Bioassay records: PubChem, National Center for Advancing Translational Sciences (NCATS)
Hits are enriched below; roughly 3.1% of the tested compounds scored in any of these assays.
uPA generation – cell surface uPA generation inhibition; cell surface uPA generation assay, qHTS; Potency, µM (top dose mostly 38.3 µM), hits mostly inhibitors; 0.31% of 330,000 active; active means well fitted inhibition curve with a large enough effect; inconclusive means small, poorly fitted or top-dose-only effect; inactive means no such curve, though single readings can be large or run the other way; tested in mouse RAW 264.7 cells; further: nearly all actives have a fitted effect of over 55% in size
TSHR antagonist – human thyrotropin receptor antagonism; P16473; TSHR-expressing cells, TSH-stimulated cAMP HTRF, 2 h; hits give low values; activity change, negative = inhibition, % at 11.5 µM; 0.2% of 330,000 active;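 active means activity change below a set negative limit, meaning inhibition stronger than a set level, cut at about -70% in these data; inconclusive means activity change between two set negative limits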
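TSHR-expressing cells, 200/well, pre-treated with compound, then stimulated with EC80 TSH (4nM final) for 2 hours at 37 deg C. cAMP measured by competitive HTRF: anti-cAMP cryptate antibody in lysis buffer plus cAMP-d2, read after 30 minutes at room temperature.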
TSG101-PTAP inh – blocks PTAP/TSG101 interaction to inhibit HIV-1 budding; Q99816; Fluorescence polarization, FITC-PTAP peptide / Tsg101 binding; Potency, µM (series often up to 115 µM), usual class: inhibitors; 340,000 tested, under 10 active; AID 493005; active means well fitted inhibition curve with a large enough effect in the main read-out, with a control signal flat, not every such curve was filed as active; inconclusive means small, poorly fitted or top-dose-only effect, or effect the other way, or a change in a side signal; inactive means no such curve, though single readings can be large or run the other way
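FP read-out: FITC-PTAP peptide, 50 nM final, binding Tsg101 binding domain, 10 uM final; 20 min, r.t.; 10 mM HEPES pH 7.5, 0.15 M NaCl, 0.01% Tween 20, 3 mM EDTA, 0.1 mM TCEP.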
VDR inh – vitamin D3 receptor (human) inhibition; VDR-SRC2-3 peptide fluorescence polarization, 2 h; 0.93% of 400,000 active; AID 504847; P11473; Potency, µM, hits mostly inhibitors
Target sequence (P11473 whole entry, looked up): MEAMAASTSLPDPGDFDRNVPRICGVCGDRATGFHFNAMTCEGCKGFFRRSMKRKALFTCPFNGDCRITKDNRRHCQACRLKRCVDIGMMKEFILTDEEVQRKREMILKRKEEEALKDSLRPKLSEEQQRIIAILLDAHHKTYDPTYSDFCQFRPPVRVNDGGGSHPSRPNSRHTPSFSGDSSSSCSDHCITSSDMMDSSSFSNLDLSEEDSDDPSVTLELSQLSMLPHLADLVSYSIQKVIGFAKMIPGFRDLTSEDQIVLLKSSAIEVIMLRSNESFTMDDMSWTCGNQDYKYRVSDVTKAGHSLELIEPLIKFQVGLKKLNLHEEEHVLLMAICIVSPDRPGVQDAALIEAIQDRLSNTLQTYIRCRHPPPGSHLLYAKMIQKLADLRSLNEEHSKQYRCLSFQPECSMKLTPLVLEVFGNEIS
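Fluorescence polarization assay of small-molecule disruption of VDR binding to coregulator peptide SRC2-3. Compounds and controls pin-transferred, then read after 2 h incubation at ambient room temperature.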
PLK1 PBD inh – blocks phosphopeptide binding to human PLK1 polo-box domain. P53350. Potency, µM, usual class: inhibitors. 2.8% of 360,000 active. AID 720504. Plk1 PBD binding of FITC phosphopeptide, fluorescence polarization; further: series mostly up to about 57 µM; nearly all actives have a fitted effect of over 65% in size
Hits are given with their value; i = inactive; ? = inconclusive; nt = no result shown; ! = a repeat was not active. Unless noted, the call rests on the fitted dose curve; in most records, active means well fitted curve in the direction sought with a large enough effect; inconclusive means small, poorly fitted or top-dose-only effect, or another doubt; inactive means no such curve, though single readings can be large; an effect the other way counts as inactive or inconclusive.

SMILES	uPA generation	TSHR antagonist	TSG101-PTAP inh	VDR inh	PLK1 PBD inh
Cc1nn(-c2ccccc2)c(C)c1C(=O)OCC(=O)Nc1ccccc1F	10µM	i	i	i	i
C/C(=N\Nc1ccc(Cl)c(C(=O)O)c1)c1cccc2ccccc12	i	i	i	?	27µM
CC(C)c1nc(=S)n(-c2ccccc2)[nH]1	i	i	i	i	i
Cc1ccc2oc(=O)c3cc(C(=O)Nc4ccc(F)cc4F)sc3c2c1	nt	nt	nt	i	nt
CC(C)(C)Nc1oc(-c2ccccc2)nc1-c1ccccc1F	nt	nt	nt	i	nt
CCCCCCCCCCCCCCCC[N+](C)(C)CC	?	i	i	i	i
CCN(CC(=O)Nc1ccccc1C(F)(F)F)C(=O)Cc1ccc2c(c1)CCC2	i	i	i	i	i
O=c1c(-c2ccc(F)cc2)[n+]([O-])c2ccccc2n1OCc1ccccn1	i	i	i	?	21.2µM
N#C/C(=C/c1ccc(F)cc1)C(N)=S	i	i	i	89.1µM	29.9µM
O=C(CSc1ncccc1C(=O)Oc1ccccc1Cl)Nc1ccc(C(F)(F)F)cc1Cl	nt	nt	nt	i	nt
CCCOc1ccc(NC(=O)CC2C(=O)N(c3ccccc3)C(=O)N2CCC(C)C)cc1 (stereo not drawn)	nt	nt	nt	i	nt
CCn1c(=S)[nH]c2cc(C(=O)O)ccc21	nt	i	nt	nt	nt
O=C1NC(c2cccs2)Nc2ccccc21 (stereo not drawn)	i	i	i	i	2.67µM
CCOc1ccccc1-c1ccc2nccn2c1	nt	nt	nt	nt	i
CCN(CC)C(=O)Cn1cc(SCC(=O)Nc2ccc(C)cc2)c2ccccc21	nt	nt	nt	i	nt
O=C(CSc1nc(-c2ccc(F)cc2)cc(C(F)(F)F)n1)NCc1ccco1	i	i	i	i	3µM
CN1CCc2c(sc3c2C(=O)NC(c2ccccc2)N3)C1 (stereo not drawn)	i	i	i	71µM	i
COc1ccccc1NC1=C(NC(C)=O)C(=O)c2ccccc2C1=O	12.6µM	i	i	i	?
CN(C)c1nc(-c2cccc(C#N)c2)nc2ccccc12	nt	nt	nt	i	nt
O=C(Cc1ccccc1)NCc1n[nH]c(=S)n1-c1ccccc1	i	i	i	i	27µM
CCOc1cc(/C=N/n2c(COc3ccccc3)n[nH]c2=S)ccc1O	i	i	i	i	i
CCOC(=O)c1c(NC(=O)CC)sc(C(C)=O)c1C	i	i	i	i	11µM
O=C(Nc1ccc(-c2nc3ncccc3o2)cc1)c1ccc(Br)o1	i	i	i	i	i
O=C1NN(c2ccc(Cl)c(Cl)c2)C(=O)/C1=C/c1cccc(OC(=O)c2cccs2)c1	nt	i	nt	nt	nt
COc1ccc(-n2c(SCc3ccc([N+](=O)[O-])cc3)nnc2-c2ccccc2)cc1	i	i	i	i	i
SMILES	uPA generation	TSHR antagonist	TSG101-PTAP inh	VDR inh	PLK1 PBD inh
O=C1c2ccccc2C(=O)C12OC2c1cccc2ccccc12 (stereo not drawn)	i	i	i	13µM	?
Nc1ccc(Nc2ccncc2)cc1	nt	nt	nt	nt	i
CNC(=O)C1CCC(Cn2c(=O)c3sccc3n(CC(=O)Nc3ccc(C)cc3C)c2=O)CC1 (stereo not drawn)	nt	nt	nt	i	nt
C=C1C(=O)O[C@@H]2[C@H]3O[C@]3(C)CC/C=C(\C)CC[C@@H]12	?	nt	i	22µM!	i
C=CC[C@]12CC=CC(=O)[C@@]1(O)O[C@H](c1ccc(OC)c(OC)c1)[C@H]2C	7.9µM	nt	i	?	i
CC(OC(=O)c1ccc2c(c1)NC(=O)CS2)C(=O)c1ccc(F)cc1 (stereo not drawn)	i	i	i	i	i
Clc1ccc(-c2nc3ccncc3[nH]2)cc1	i	i	i	i	8.4µM
COC(=O)c1cc(=O)n(-c2ccccc2)c(=Nc2ccccc2)s1	4.47µM	i	i	?	?
COC(=O)c1cc(C)nc(Sc2ccccc2N)n1	i	i	i	5µM	1.7µM
CCOc1ccccc1NC(=O)c1ccc2oc(=O)c(S(=O)(=O)c3ccc(F)cc3)cc2c1	nt	nt	nt	i	nt
O=S(=O)(c1ccccc1)N1CCC2(CCN(c3ccncc3)CC2)CC1	nt	nt	nt	i	nt
CC(C)[C@@H](CO)NC(=O)c1ccc2c3n(nc2c1)-c1ccccc1CO3	1.3µM	i	i	i	i
COC(=O)c1ccc(C(=O)OC)c(NC(=O)CSc2cccc[n+]2[O-])c1	i	i	i	i	23.8µM
Cc1cccc(-c2nnc(SCC(=O)NC3CCCCC3)o2)c1	nt	nt	nt	i	nt
CCOc1ccc2c(c1)C(NC(C)=O)C(=O)N2CCN1CCOCC1 (stereo not drawn)	i	i	i	79µM	21µM
COc1ccc2c(=O)ccoc2c1	nt	nt	nt	i	nt
COc1cc2oc(=O)cc(CN3CCN(c4ccccc4OC)CC3)c2cc1Cl	nt	nt	nt	nt	i
CC(NC(=O)C1CCN(CCOc2ccc(Cl)cc2)CC1)c1cccc2ccccc12 (stereo not drawn)	nt	nt	nt	nt	i
N#Cc1ccc(S(=O)(=O)N2CCN(c3nc(-c4cccs4)nc4ccccc34)CC2)cc1	nt	nt	nt	i	nt
O=C(CSc1nnnn1C1CCCCC1)N1CCOCC1	i	i	i	i	27µM
CC(=O)c1cccc(NC(=O)c2sc3nc4n(c(=O)c3c2C)CCCC4)c1	i	-132	i	i	24µM
O=C(CNC(=O)c1ccc(Br)o1)NCc1ccccc1	i	i	i	i	i
Cc1cc(C)nc(/N=C(\N)Nc2cccc(OCc3ccccc3)c2)n1	7.08µM	i	i	i	i
COC(=O)c1cscc1S(=O)(=O)Cc1ccccc1	i	i	i	i	i
N#Cc1sc(=O)[nH]c1Cl	i	nt	i	79.4µM	?
SMILES	uPA generation	TSHR antagonist	TSG101-PTAP inh	VDR inh	PLK1 PBD inh
O=C(O)C1Sc2[nH]c(=O)sc2C2c3ccc(O)cc3OC(=O)C12 (stereo not drawn)	i	i	i	i	29.9µM
Cc1ccc(C=Nc2ccccc2C(N)=O)o1	i	i	i	i	i
Cc1c(OCC(=O)NCCCN2CCOCC2)ccc2c1oc(=O)c1ccccc12	i	i	i	i	i
Cc1nnc(NC(=O)c2nc(S(=O)(=O)Cc3ccccc3C)ncc2Cl)s1	?	i	i	35µM	?
OCc1ccc(-c2ccc(-c3ccc(CO)s3)o2)s1	nt	nt	nt	10µM	nt
CCNC(=O)c1ccccc1-c1nc(-c2ccccc2OC)no1	i	i	i	i	i
CCC12CN3CCN(CC(C3)/C1=N\NC(=O)c1ccc(F)cc1)C2	i	i	i	?	21µM
O=C(Nc1ccc2cn[nH]c2c1)c1c(Cl)cccc1Cl	i	i	i	i	?
N#CCC(=O)Nc1ccc(C(=O)OCC(=O)c2ccc3c(c2)OCO3)cc1	i	i	i	i	i
Nc1ccc2c(c1)C(=O)N(c1ccc3ccccc3c1)C2=O	nt	nt	nt	i	nt
CN1CCN(C(=S)NC(=O)c2ccc(Cl)cc2)CC1	i	i	i	i	27µM
